According to PubChem BioAssay (Tox21):
Inconclusive results are not listed. Entries that show only a call come without a potency. More than one record can exist for a structure, and the calls need not agree. Active and inactive are the calls of the source. Calls come from the whole dose curve.

Tests used:
[1] = target: Acetylcholinesterase (Homo sapiens) (UniProt P22303); assay: Acetylcholinesterase (AChE) small molecule antagonists: colormetric cell-based qHTS assay (AID 1347395); note: nearly all actives have a fitted effect of over 30% in size; note: potency is the fitted concentration of half-maximal effect
Acetylcholinesterase (Homo sapiens), sequence (P22303 whole entry, looked up): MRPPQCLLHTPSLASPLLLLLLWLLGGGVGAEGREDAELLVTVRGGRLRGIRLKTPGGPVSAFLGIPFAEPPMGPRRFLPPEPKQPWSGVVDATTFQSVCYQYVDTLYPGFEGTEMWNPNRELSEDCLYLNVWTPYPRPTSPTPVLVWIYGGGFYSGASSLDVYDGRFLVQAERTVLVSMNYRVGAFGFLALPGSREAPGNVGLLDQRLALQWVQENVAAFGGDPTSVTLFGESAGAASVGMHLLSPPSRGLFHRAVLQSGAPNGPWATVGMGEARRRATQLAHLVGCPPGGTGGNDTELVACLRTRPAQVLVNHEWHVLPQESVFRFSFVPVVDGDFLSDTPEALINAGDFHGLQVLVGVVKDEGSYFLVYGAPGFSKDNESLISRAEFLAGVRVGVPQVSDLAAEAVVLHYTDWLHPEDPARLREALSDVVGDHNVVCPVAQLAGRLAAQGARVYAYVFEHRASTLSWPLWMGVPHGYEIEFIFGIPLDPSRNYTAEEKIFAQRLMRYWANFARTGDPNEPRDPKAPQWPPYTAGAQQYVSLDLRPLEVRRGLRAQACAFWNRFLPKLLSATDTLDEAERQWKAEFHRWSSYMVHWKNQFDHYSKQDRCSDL
Procedure, shortened: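 SH-SY5Y cells attached overnight, exposed to compound 30 min at 37 C, then given DTNB/acetylthiocholine; after 90 min at 37 C, colorimetric thiocholine read gives cellular AChE activity.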

[2] = target: Acetylcholinesterase (Homo sapiens) (UniProt P22303); assay: Acetylcholinesterase (AChE) small molecule antagonists: enzyme-based qHTS assay (AID 1347397); conditions: Potency: AChE enzyme activity inhibition; outcome: AChE enzyme activity inhibition; note: nearly all actives have a fitted effect of over 55% in size; note: potency is the fitted concentration of half-maximal effect
Procedure, shortened: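 Tox21 library chemicals are tested in qHTS format against recombinant human AChE. The enzyme, dispensed at 50 mU/mL, sits with compound for 30 min at room temperature. A DTNB–acetylthiocholine cocktail follows, and colour is read after 10 min.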

[3] = target: Acetylcholinesterase (Homo sapiens) (UniProt P22303); assay: Acetylcholinesterase (AChE) small molecule antagonists: fluorescence cell-based qHTS assay (AID 1347398); conditions: Potency: AChE activity; outcome: AChE activity; note: nearly all actives have a fitted effect of over 50% in size; note: potency is the fitted concentration of half-maximal effect
Procedure, shortened: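 Cellular AChE inhibition: SH-SY5Y cells treated with test chemical for 30 min at 37 C, then acetylthiocholine hydrolysis followed over 40 min at room temperature via thiocholine-reactive Thiolite Green fluorescence (490/520 nm).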

[4] = target: Acetylcholinesterase (Homo sapiens) (UniProt P22303); assay: Acetylcholinesterase (AChE) small molecule antagonists: enzyme-based qHTS assay with human liver microsomes (AID 1347399); conditions: Potency: qHTS inhibition; outcome: qHTS inhibition; note: nearly all actives have a fitted effect of over 60% in size
Procedure, shortened: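 Recombinant human AChE (50 mU/mL in the enzyme mix) and human liver microsomes (0.25 mg/mL final) were preincubated with compound and NADPH (0.25 mg/mL final) for 30 min at 37 C. Acetylthiocholine/DTNB was then added; thiocholine was read colorimetrically after 10 min at room temperature.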

## CCCCCC1CCC(=O)O1 (stereo not given)
[1]
  Potency: inactive
[2]
  Potency: inactive
[3]
  Potency: inactive
[4]
  Potency: inactive

## CCCCC(CC)COC(=O)c1ccccc1 (stereo not given)
[1]
  Potency: inactive
[2]
  Potency: inactive
[3]
  Potency: inactive
[4]
  Potency: inactive

## C/C(=N\O)[C@@H](C)NCC(C)(C)CN[C@H](C)/C(C)=N/O
[1]
  Potency: inactive
[2]
  Potency: inactive
[3]
  Potency: inactive
[4]
  Potency: inactive

## Cc1cc(O)cc(C)c1Cl
[1]
  Potency: inactive
[2]
  Potency: inactive
[3]
  Potency: inactive
[4]
  Potency: inactive

## CCCCCCCCOCCC#N
[1]
  Potency: inactive
[2]
  Potency: inactive
[3]
  Potency: inactive
[4]
  Potency: inactive

## CCCCC(CC)COS(=O)(=O)O (stereo not given)
[1]
  Potency: inactive
[2]
  Potency: inactive
[3]
  Potency: inactive
[4]
  Potency: inactive

## CCCCS
[1]
  Potency: inactive
[2]
  Potency: inactive
[3]
  Potency: inactive
[4]
  Potency: inactive

## c1ccc(CNc2ncnc3c2ncn3C2CCCCO2)cc1 (stereo not given)
[1]
  Potency: inactive
[2]
  Potency: inactive
[3]
  Potency: inactive
[4]
  Potency: inactive

## OCC1CCC(CO)CC1 (stereo not given)
[1]
  Potency: inactive
[2]
  Potency: inactive
[3]
  Potency: inactive
[4]
  Potency: inactive

## C/C(C=O)=C\c1ccccc1
[1]
  Potency: inactive
[2]
  Potency: inactive
[3]
  Potency: inactive
[4]
  Potency: inactive

## COc1ccc(CCN(C)CCCN2CCc3cc(OC)c(OC)cc3CC2=O)cc1OC
[1]
  Potency: inactive
[2]
  Potency: inactive
[3]
  Potency: inactive
[4]
  Potency: inactive

## BrC(Br)C(Br)Br
[1]
  Potency: inactive
[2]
  Potency: inactive
[3]
  Potency: inactive
[4]
  Potency: inactive

## CN(C)c1ccc(C(c2ccccc2)c2ccc(N(C)C)cc2)cc1
[1]
  Potency: inactive
[2]
  Potency: inactive
[3]
  Potency: inactive
[4]
  Potency: inactive

## COc1cc(C(=S)N2CCOCC2)cc(OC)c1OC
[1]
  Potency: inactive
[2]
  Potency: inactive
[3]
  Potency: inactive
[4]
  Potency: inactive

## CC/C=C/CCO
[1]
  Potency: inactive
[2]
  Potency: inactive
[3]
  Potency: inactive
[4]
  Potency: inactive

## CCCC(C)CO (stereo not given)
[1]
  Potency: inactive
[2]
  Potency: inactive
[3]
  Potency: inactive
[4]
  Potency: inactive

## C=CC(=O)OCC(C)OCC(C)OCC(C)OC(=O)C=C (stereo not given)
[1]
  Potency: inactive
[2]
  Potency: inactive
[3]
  Potency: inactive
[4]
  Potency: inactive

## O=C(OCCOCCOC(=O)c1ccccc1)c1ccccc1
[1]
  Potency: inactive
[2]
  Potency: inactive
[3]
  Potency: inactive
[4]
  Potency: inactive

## CN(C)c1ccc(CCO)cc1
[1]
  Potency: inactive
[2]
  Potency: inactive
[3]
  Potency: inactive
[4]
  Potency: inactive

## N[C@@H](Cc1cc(I)c(O)c(I)c1)C(=O)O
[1]
  Potency: inactive
[2]
  Potency: inactive
[3]
  Potency: inactive
[4]
  Potency: inactive

## CC(=O)Nc1ccc(OC(=O)c2ccccc2OC(C)=O)cc1
[1]
  Potency: inactive
[2]
  Potency: inactive
[3]
  Potency: inactive
[4]
  Potency: inactive

## OC1OCCOC1O (stereo not given)
[1]
  Potency: inactive
[2]
  Potency: inactive
[3]
  Potency: inactive
[4]
  Potency: inactive

## O=C(O)CCCCC(=O)O
[1]
  Potency: inactive
[2]
  Potency: inactive
[3]
  Potency: inactive
[4]
  Potency: inactive

## Nc1ccc(N=Nc2ccccc2)c(N)n1
[1]
  Potency: inactive
[2]
  Potency: inactive
[3]
  Potency: inactive
[4]
  Potency: inactive

## Cc1ccc(C(C)C)c(O)c1
[1]
  Potency: inactive
[2]
  Potency: inactive
[3]
  Potency: inactive
[4]
  Potency: inactive

## O=C1NCN(c2ccccc2)C12CCN(CCCC(c1ccc(F)cc1)c1ccc(F)cc1)CC2
[1]
  Potency: inactive
[2]
  Potency: inactive
[3]
  Potency: inactive
[4]
  Potency: inactive

## CO/N=C(/C(=O)N[C@@H]1C(=O)N2C(C(=O)O)=C(Cn3nnc(C)n3)CS[C@H]12)c1csc(N)n1
[1]
  Potency: inactive
[2]
  Potency: inactive
[3]
  Potency: inactive
[4]
  Potency: inactive

## CNC(=O)[C@H]1O[C@@H](n2cnc3c(NCc4cc(Cl)ccc4OCc4cc(C)no4)ncnc32)[C@H](O)[C@@H]1N
[1]
  Potency: inactive
[2]
  Potency: inactive
[3]
  Potency: inactive
[4]
  Potency: inactive

## CC(N)C12CC3CC(CC(C3)C1)C2 (stereo not given)
[1]
  Potency: inactive
[2]
  Potency: inactive
[3]
  Potency: inactive
[4]
  Potency: inactive

## CCC1OCC(COc2ccc(Oc3ccccc3)cc2)O1 (stereo not given)
[1]
  Potency: inactive
[2]
  Potency: inactive
[3]
  Potency: inactive
[4]
  Potency: inactive

## C[C@@H]1CN(c2c(F)c(N)c3c(=O)c(C(=O)O)cn(C4CC4)c3c2F)C[C@H](C)N1
[1]
  activity, negative = inhibition: 1.94% [at 23.6 µM] (inactive)
[2]
  activity change, negative = inhibition: -2.1% [at 23.6 µM] (inactive)
[3]
  activity change, negative = inhibition: -0.604% [at 23.8 µM] (inactive)
[4]
  activity change, negative = inhibition: 0.841% [at 23.6 µM] (inactive)

## CC1=NN(c2cc(S(=O)(=O)O)ccc2Cl)C(=O)C1N=Nc1ccccc1 (stereo not given)
[1]
  Potency: inactive
[2]
  Potency: inactive
[3]
  Potency: inactive
[4]
  Potency: inactive

## CCCCCCCCCC(=O)OC
[1]
  Potency: inactive
[2]
  Potency: inactive
[3]
  Potency: 34.9 µM (active) and inactive
[4]
  Potency: inactive

## CCC/C=C(\C=O)CC
[1]
  Potency: inactive
[2]
  Potency: inactive
[3]
  Potency: inactive
[4]
  Potency: inactive

## NC(=O)CC[C@@H]1NC(=O)[C@H](Cc2ccccc2)NC(=O)[C@H](Cc2ccc(O)cc2)NC(=O)CCSSC[C@@H](C(=O)N2CCC[C@H]2C(=O)N[C@@H](CCCN=C(N)N)C(=O)NCC(N)=O)NC(=O)[C@H](CC(N)=O)NC1=O
[1]
  Potency: inactive
[2]
  Potency: inactive
[3]
  Potency: inactive
[4]
  Potency: inactive

## CO[Si](C)(C)OC
[1]
  Potency: inactive
[2]
  Potency: inactive
[3]
  Potency: inactive
[4]
  Potency: inactive

## CCCCCC[C@@H](O)C/C=C\CCCCCCCC(=O)O
[1]
  Potency: inactive
[2]
  Potency: inactive
[3]
  Potency: inactive
[4]
  Potency: inactive

## CCc1cccc2c(CCO)c[nH]c12
[1]
  Potency: inactive
[2]
  Potency: inactive
[3]
  Potency: inactive
[4]
  Potency: inactive

## c1ccc(CCc2ccccc2)cc1
[1]
  Potency: inactive
[2]
  Potency: inactive
[3]
  Potency: inactive
[4]
  Potency: inactive

## C=COCCCCO
[1]
  Potency: inactive
[2]
  Potency: inactive
[3]
  Potency: inactive
[4]
  Potency: inactive

## c1ccc(CNCCNCc2ccccc2)cc1
[1]
  Potency: inactive
[2]
  Potency: inactive
[3]
  Potency: inactive
[4]
  Potency: inactive

## CC12CCCC=C1C(=O)OC2=O (stereo not given)
[1]
  Potency: inactive
[2]
  Potency: inactive
[3]
  Potency: inactive
[4]
  Potency: inactive

## NC(=O)c1ccc([N+](=O)[O-])cc1
[1]
  Potency: inactive
[2]
  Potency: inactive
[3]
  Potency: inactive
[4]
  Potency: inactive

## O=c1[nH]c(=O)n([C@H]2C[C@H](O)[C@@H](CO)O2)cc1F
[1]
  Potency: inactive
[2]
  Potency: inactive
[3]
  Potency: inactive
[4]
  Potency: inactive

## Nc1ccc2cc(S(=O)(=O)O)cc(O)c2c1
[1]
  Potency: inactive
[2]
  Potency: inactive
[3]
  Potency: inactive
[4]
  Potency: inactive

## Oc1cccc(-c2c3nc(c(-c4cccc(O)c4)c4ccc([nH]4)c(-c4cccc(O)c4)c4nc(c(-c5cccc(O)c5)c5ccc2[nH]5)CC4)C=C3)c1
[1]
  Potency: inactive
[2]
  Potency: inactive
[3]
  Potency: inactive
[4]
  Potency: inactive

## c1cc(CN2CCCCC2)cc(OCCCNc2nc3ccccc3s2)c1
[1]
  Potency: 15.5 µM (active)
[2]
  Potency: 27.5 µM (active)
[3]
  Potency: 13.8 µM (active)
[4]
  Potency: inactive

## Cl[Si](Cl)(c1ccccc1)c1ccccc1
[1]
  Potency: inactive
[2]
  Potency: inactive
[3]
  Potency: inactive
[4]
  Potency: inactive

## CC(C)(N=C=O)c1cccc(C(C)(C)N=C=O)c1
[1]
  Potency: inactive
[2]
  Potency: inactive
[3]
  Potency: inactive
[4]
  Potency: inactive

## Cc1cccc2sc(N)nc12
[1]
  Potency: inactive
[2]
  Potency: inactive
[3]
  Potency: inactive
[4]
  Potency: inactive

## CCC(C)c1cc(C(C)(C)C)c(O)c(C(C)(C)C)c1 (stereo not given)
[1]
  Potency: inactive
[2]
  Potency: inactive
[3]
  Potency: inactive
[4]
  Potency: inactive

## c1cnc2cc3c(cc2n1)C1CNCC3C1
[1]
  Potency: inactive
[2]
  Potency: inactive
[3]
  Potency: inactive
[4]
  Potency: inactive

## NS(=O)(=O)c1cc2c(cc1Cl)NC=NS2(=O)=O
[1]
  Potency: inactive
[2]
  Potency: inactive
[3]
  Potency: inactive
[4]
  Potency: inactive

## CCCCC(CC)COC(=O)COc1ccc(Cl)cc1Cl (stereo not given)
[1]
  Potency: inactive
[2]
  Potency: inactive
[3]
  Potency: inactive
[4]
  Potency: inactive

## NCCc1ccc(O)c(O)c1
[1]
  outcome: inactive
[2]
  outcome: inactive
[3]
  outcome: inactive
[4]
  outcome: inactive

## Cc1cc(CC(=O)O)n(C)c1C(=O)c1ccc(Cl)cc1
[1]
  Potency: inactive
[2]
  Potency: inactive
[3]
  Potency: inactive
[4]
  Potency: inactive

## CN(C)CCC(c1ccccc1)c1ccccn1 (stereo not given)
[1]
  Potency: inactive
[2]
  Potency: inactive
[3]
  Potency: inactive
[4]
  Potency: inactive

## CCOC(=O)C(C)(C)Oc1ccc(Cl)cc1
[1]
  Potency: inactive
[2]
  Potency: inactive
[3]
  Potency: inactive
[4]
  Potency: inactive

## O=c1[nH]c(=O)c2ccccc2o1
[1]
  Potency: inactive
[2]
  Potency: inactive
[3]
  Potency: inactive
[4]
  Potency: inactive

## CCO[Si](CCCNC(N)=O)(OCC)OCC
[1]
  Potency: inactive
[2]
  Potency: inactive
[3]
  Potency: inactive
[4]
  Potency: inactive
